Test [1] in a line: E. coli DRC41 culture turbidity changes, primary screen, E. coli filamentation inducer project, strain DRC41, OD650, 48 h (AID 1152).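 Note: E. coli MC1000 strain DRC41 lacking acrAB efflux pump and sulA.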 Conditions: E. coli DRC41 (acrAB sulA), higher = more signal, called active from +8 up or from −8 down.
Test [2] can be described thus: small-molecule binders of probe aLefty1, primary screen, biochemical, small-molecule microarray, 635/667 nm fluorescence (AID 1153).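 Note: score merges spot fluorescence with signal-to-noise ratio from the scanned slide images.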 As to conditions: higher = more signal.
Test [3] can be described thus: PSAC antagonists in infected red cells, primary screen, cell-based, P. falciparum Indochina, OD700, 1 h (AID 1154). As to conditions: P. falciparum Indochina infected RBC osmotic lysis, higher = more signal, called active from +8 up or from −8 down.
A short description of test [4]: PSAC antagonists in infected red cells, primary screen, cell-based, P. falciparum Indochina, OD700, 2 h (AID 1155).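 Note: lysis reports solute entry through the parasite surface anion channel PSAC; channel blockers reduce lysis of infected cells.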 Conditions: P. falciparum Indochina infected erythrocytes, osmotic lysis OD700; higher = more signal, called active from +8 up or from −8 down.
The nature of test [5]: osmotic lysis modulators in infected erythrocytes, primary screen, PSAC antagonist project, cell-based, P. falciparum Indochina, OD700, 3 h (AID 1156). Conditions: higher = more signal, called active from +8 up or from −8 down.
A short description of test [6]: PSAC antagonists in infected red cells, primary screen, cell-based, P. falciparum Indochina, OD700, 18 h (AID 1157). As to conditions: P. falciparum Indochina infected erythrocytes, osmotic lysis OD700, 18 h; higher = more signal, called active from +8 up or from −8 down.
Test [7] is described as follows: modulators of S6 phosphorylation in cells, primary screen, cell-based, A549, cytoblot, luminescence, serum-stimulated (AID 1158).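 Note: serum-stimulated A549 lung adenocarcinoma cells; signal is phosphorylated S6 detected by cytoblot immunostaining with HRP secondary.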 Conditions: A549 phospho-S6 cytoblot, 5 h, higher = more signal.
Test [8] addresses NADPH oxidase 2 (Homo sapiens) (UniProt P04839). The experiment in a line: NOX2-dependent H2O2 signal modulators, primary screen, NOX inhibitor project, cell-based, HEK293-NOX2, PMA-stimulated, Amplex Red fluorescence (AID 1159). Note: test concentration not given here. Conditions: 45 min, higher = more signal, called active from +8 up or from −8 down.
Test [9] has as its target NADPH oxidase 4 (Homo sapiens) (UniProt Q9NPH5). The experiment in a line: NOX4-dependent H2O2 signal modulators, primary screen, NOX inhibitor project, cell-based, HEK293-NOX4, tetracycline-induced, Amplex Red fluorescence (AID 1160). As to conditions: 45 min, higher = more signal, called active from +8 up or from −8 down.
The target of test [10] is NADPH oxidase 5 (Homo sapiens) (UniProt Q96PH1). As to the kind of experiment: NOX5-dependent H2O2 signal modulators, primary screen, NOX inhibitor project, cell-based, HEK293-NOX5, Amplex Red fluorescence (AID 1161). As to conditions: HEK293-NOX5, ionomycin, 45 min, higher = more signal.
NADPH oxidase 5 (Homo sapiens), sequence (Q96PH1 whole entry, looked up): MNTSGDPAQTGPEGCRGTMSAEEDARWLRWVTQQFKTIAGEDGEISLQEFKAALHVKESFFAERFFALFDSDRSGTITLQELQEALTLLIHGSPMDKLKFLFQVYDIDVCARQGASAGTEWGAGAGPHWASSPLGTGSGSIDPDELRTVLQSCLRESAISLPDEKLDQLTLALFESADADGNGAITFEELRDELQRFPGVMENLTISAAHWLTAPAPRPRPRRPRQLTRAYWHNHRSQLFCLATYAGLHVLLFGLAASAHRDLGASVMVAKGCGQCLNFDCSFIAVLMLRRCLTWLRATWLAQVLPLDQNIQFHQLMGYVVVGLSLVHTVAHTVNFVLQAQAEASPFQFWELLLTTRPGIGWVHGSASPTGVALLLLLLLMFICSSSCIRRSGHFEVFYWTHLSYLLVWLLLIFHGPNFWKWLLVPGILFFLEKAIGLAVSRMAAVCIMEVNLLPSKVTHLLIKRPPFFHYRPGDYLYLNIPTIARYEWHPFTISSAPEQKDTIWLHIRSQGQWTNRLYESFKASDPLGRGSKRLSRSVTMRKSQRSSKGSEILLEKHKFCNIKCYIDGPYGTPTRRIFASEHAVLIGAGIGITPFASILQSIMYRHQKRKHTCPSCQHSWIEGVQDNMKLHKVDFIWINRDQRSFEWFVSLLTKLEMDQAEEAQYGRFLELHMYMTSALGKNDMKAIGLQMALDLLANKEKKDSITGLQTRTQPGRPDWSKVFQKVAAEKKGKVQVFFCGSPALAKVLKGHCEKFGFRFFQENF
The nature of test [11]: A549 cell viability effects, profiling panel, calcein-AM fluorescence, 48 h, basal (AID 1162). Note: test concentration not given here. As to conditions: higher = more signal.
Test [12] in a line: adipocyte viability effects, profiling panel, cell-based, 3T3-L1 adipocytes, calcein-AM fluorescence, 48 h, basal (AID 1163). Note: test concentration not given here. Conditions: 3T3-L1 adipocytes viability, higher = more signal.
Test [13] in a line: HepG2 cell viability effects, profiling panel, calcein-AM fluorescence, 48 h, basal (AID 1164). Note: test concentration not given here. Conditions: higher = more signal.
Test [14] is described as follows: MM1S cell viability effects, profiling panel, calcein-AM fluorescence, 48 h, basal (AID 1165).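 Note: viability of MM1S multiple myeloma cells under basal unstimulated conditions; test concentration not given here.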 As to conditions: higher = more signal.
Test [15] is described as follows: basal RPMI8226 viability, no added stimulus, profiling panel, cell-based, calcein-AM fluorescence, 48 h, PK04 Diversity Set (AID 1166).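 Note: cells grown under basal conditions without added stimulus; test concentration not given here.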 Conditions: RPMI8226 myeloma viability, higher = more signal.
Test [16] is described as follows: basal HepG2 mitochondrial membrane potential changes, profiling panel, cell-based, JC-1 fluorescence, 24 h, 100 nL compound (AID 1167). Note: test concentration not given here. Conditions: higher = more signal.
The nature of test [17]: basal 3T3-L1 adipocyte mitochondrial potential changes, profiling panel, cell-based, JC-1 fluorescence, 3T3-L1 adipocytes, 24 h, 100 nL compound (AID 1168). Note: test concentration not given here. As to conditions: JC-1 mitochondrial fluorescence, higher = more signal, called active from +8 up or from −8 down.
Test [18] can be described thus: basal RPMI8226 mitochondrial membrane potential changes, profiling panel, cell-based, JC-1 fluorescence, 24 h, 100 nL compound (AID 1169). Note: test concentration not given here. Conditions: RPMI8226 myeloma, JC-1 mitochondrial potential fluorescence, higher = more signal.
A short description of test [19]: basal MM1S mitochondrial membrane potential changes, profiling panel, cell-based, JC-1 fluorescence, 24 h, 100 nL compound (AID 1170). Note: test concentration not given here. Conditions: higher = more signal.
Test [20] in a line: A549 lung cancer cell viability effects, profiling panel, resazurin fluorescence, 24 h, PK04 Diversity Set (AID 1171). Note: test concentration not given here. Conditions: higher = more signal, called active from +8 up or from −8 down. (In general: Resazurin is reduced to fluorescent resorufin, in cell work by metabolically active cells.)

Calls of active or inactive are those of the source.

NADPH oxidase 4 (Homo sapiens), sequence (Q9NPH5 whole entry, looked up): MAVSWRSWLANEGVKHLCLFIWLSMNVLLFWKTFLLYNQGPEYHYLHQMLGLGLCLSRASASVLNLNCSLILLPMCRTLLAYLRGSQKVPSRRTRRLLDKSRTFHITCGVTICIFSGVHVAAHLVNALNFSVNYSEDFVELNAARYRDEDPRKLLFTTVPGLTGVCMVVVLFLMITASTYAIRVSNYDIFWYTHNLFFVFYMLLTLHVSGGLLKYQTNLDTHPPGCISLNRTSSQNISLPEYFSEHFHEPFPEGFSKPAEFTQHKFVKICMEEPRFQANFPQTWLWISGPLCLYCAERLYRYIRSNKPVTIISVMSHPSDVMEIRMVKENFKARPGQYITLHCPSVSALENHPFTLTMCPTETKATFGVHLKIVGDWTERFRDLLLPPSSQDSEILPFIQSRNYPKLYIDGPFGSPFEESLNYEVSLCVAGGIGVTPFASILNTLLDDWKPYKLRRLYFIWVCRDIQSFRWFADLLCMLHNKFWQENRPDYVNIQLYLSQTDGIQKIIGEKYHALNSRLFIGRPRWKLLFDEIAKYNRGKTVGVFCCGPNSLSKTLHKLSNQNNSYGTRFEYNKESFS
NADPH oxidase 2 (Homo sapiens), sequence (P04839 whole entry, looked up): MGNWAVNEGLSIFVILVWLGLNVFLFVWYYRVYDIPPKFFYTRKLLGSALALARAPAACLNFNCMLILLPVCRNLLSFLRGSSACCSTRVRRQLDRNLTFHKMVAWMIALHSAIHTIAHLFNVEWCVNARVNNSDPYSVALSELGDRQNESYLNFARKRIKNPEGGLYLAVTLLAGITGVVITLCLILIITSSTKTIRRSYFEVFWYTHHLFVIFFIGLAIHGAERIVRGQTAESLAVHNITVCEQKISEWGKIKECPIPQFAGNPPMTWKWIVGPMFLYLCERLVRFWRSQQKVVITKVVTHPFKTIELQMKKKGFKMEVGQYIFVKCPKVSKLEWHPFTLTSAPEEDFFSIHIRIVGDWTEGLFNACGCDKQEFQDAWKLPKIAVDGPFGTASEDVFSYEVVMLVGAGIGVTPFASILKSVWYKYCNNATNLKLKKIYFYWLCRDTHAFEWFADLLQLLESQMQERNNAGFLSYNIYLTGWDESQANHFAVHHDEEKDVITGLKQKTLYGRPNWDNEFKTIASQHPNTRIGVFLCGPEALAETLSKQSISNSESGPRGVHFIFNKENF

As for `C=CCC(OC(C)=O)[C@@H]1[C@@H](N(Cc2cccc3ccccc23)C(=O)c2ccc(C)cc2)c2cc(OCCCO)ccc2N1C(=O)c1ccc2ccccc2n1` (stereo not given in full), the z-score in [1] is 2.18 (inactive); in [3], 1.83 (inactive); in test [4], -0.623 (inactive); in test [5], -1.16 (inactive); in test [6] it was -1.37 (inactive); in [7] it was 1.62. In addition, the z-score is -0.604 (inactive) in [8]; 0.807 (inactive) in [9]; 2.44 in [10]; 0.375 in [11]; 0.694 in test [12]; 1.14 in test [13]. In addition, the z-score is 0.823 in test [14]; -0.473 in test [15]; 2.11 in [16]; 0.199 (inactive) in test [17]; 0.187 in test [18]; -1.25 in test [19]. Also, the z-score in test [20] is 0.34 (inactive). The compound also registered a composite z-score in test [2] of 0.0009.

As to `C=CCC(OC(C)=O)[C@@H]1[C@@H](N(Cc2cc3ccccc3o2)C(=O)c2cccc3ccccc23)c2cc(OCCCO)ccc2N1C(=O)c1ccc2ccccc2c1` (stereo not given in full), the z-score was -0.546 (inactive) in [1]; 0.92 (inactive) in test [3]; 0.0881 (inactive) in test [4]; 0.547 (inactive) in test [5]; 0.286 (inactive) in [6]; 0.552 in test [7]. Further, the z-score in test [8] was -0.764 (inactive); in [9], -0.797 (inactive); in [10] it was -2.19; in [11], 0.668; in [12], 0.935; in test [13] it was 0.0108. In addition, the z-score in [14] was 0.364; in [15] it was -1.98; in test [16] it was 1.93; in [17], -1.18 (inactive); in test [18] it was -0.276; in [19] it was -0.42. Besides, the z-score in test [20] was -1.55 (inactive). Besides, the composite z-score in test [2] was found to be 0.0931.

In the case of `CC(C)(C)OC(=O)CC[C@]1(C(=O)N2CCOCC2)N=C(c2ccc(OCCCO)cc2)O[C@H]1c1ccccc1CN=[N+]=[N-]`, the z-score in [1] is -0.47 (inactive); in test [3] it was 13.9 (active); in test [4], 1.71 (inactive); in [5], 1.05 (inactive); in [6], 0.421 (inactive); in test [7] it was 0.705. Besides, the z-score in test [8] was -1.34 (inactive); in test [9], 0.181 (inactive); in test [10] it was -0.476; in [11], -0.385; in test [12] it was 0.0723; in test [13] it was 0.209. For the same compound, the z-score in test [14] was -0.411; in test [15], -0.563; in [16] it was 0.432; in [17], -0.0219 (inactive); in [18], -0.166; in test [19], -0.324. In test [20], the z-score was 0.734 (inactive). Besides, the composite z-score in test [2] was determined as 0.705.

With `NC(=O)NCC#Cc1ccc2c(c1)[C@]1(C(=O)N2)[C@H](C(=O)N2CCCCCCC2)[C@H]2C(=O)O[C@H](c3ccccc3)[C@H](c3ccccc3)N2[C@@H]1c1ccc(O)cc1`, the z-score in [1] is -0.504 (inactive); in [3] it was -0.268 (inactive); in [4], -0.0915 (inactive); in [5], -0.117 (inactive); in test [6] it was -0.0064 (inactive); in test [7], -0.602. Moreover, the z-score is 1.67 (inactive) in [8]; 0.541 (inactive) in test [9]; 1.15 in test [10]; -0.491 in test [11]; -0.542 in test [12]; -0.0358 in [13]. Also, the z-score in test [14] is -0.499; in test [15], -0.193; in test [16], -1.98; in [17] it was -0.35 (inactive); in test [18] it was -0.981; in [19], 0.0512. The z-score in test [20] was -0.0116 (inactive). Also, in [2], the composite z-score came to 2.3.

For the compound `CC1CC/C=C\[C@H]2OC34C=CCN(c5ccc(Cl)cc5)C(=O)[C@H]3N(CCCO)C(=O)[C@]4(C)C2C(=O)O1` (stereo not given in full), the z-score in test [1] is -0.836 (inactive); in [3], 0.113 (inactive); in test [4], 0.66 (inactive); in test [5] it was -0.338 (inactive); in [6], 0.356 (inactive); in test [7], -0.264. In addition, the z-score in test [8] was 1.5 (inactive); in test [9], -1.22 (inactive); in test [10], 2.34; in [11], 0.606; in test [12] it was 0.208; in test [13], -0.865. Besides, the z-score is 1.04 in test [14]; 0.338 in test [15]; -0.713 in test [16]; -0.887 (inactive) in [17]; -0.294 in [18]; 1.86 in test [19]. The z-score in [20] is -0.6 (inactive). The compound further displayed a composite z-score in test [2] of 0.135.

Take `COc1ccc(NN2C(C(O)c3cc(C(F)(F)F)cc(C(F)(F)F)c3)C=CC3C(=O)N(C4CCCCC4)C(=O)C32)cc1` (stereo not given): the z-score in test [1] was -0.523 (inactive); in [3], 1.62 (inactive); in test [4], 0.507 (inactive); in test [5], 0.545 (inactive); in test [6] it was 0.632 (inactive); in test [7], -0.35. For the same compound, the z-score in test [8] was -0.934 (inactive); in test [9] it was -1.64 (inactive); in test [10] it was -1.35; in [11], -0.557; in test [12], -0.826; in test [13], 0.837. For the same compound, the z-score in test [14] is -0.167; in test [15] it was -1.31; in [16], -1.68; in test [17], 0.0313 (inactive); in [18], 0.139; in [19] it was -1.14. Moreover, the z-score in test [20] was -0.35 (inactive). The composite z-score in [2] was determined as 1.41.

With `COCCOC(=O)N1C(=O)[C@@]2(c3ccccc31)[C@H](C(N)=O)[C@H]1C(=O)O[C@H](c3ccccc3)[C@H](c3ccccc3)N1[C@@H]2c1ccc(OCCO)cc1`, the z-score in test [1] was 1.15 (inactive); in test [3] it was 3.76 (inactive); in test [4], 0.527 (inactive); in test [5] it was -0.535 (inactive); in test [6], 0.436 (inactive); in test [7] it was -0.211. Moreover, the z-score in test [8] was -0.555 (inactive); in test [9], 1.1 (inactive); in test [10], 0.00857; in test [11], -0.429; in test [12], 0.452; in test [13], -0.363. Further, the z-score in test [14] is -0.198; in [15], 0.711; in test [16], -0.914; in test [17], 0.055 (inactive); in test [18], -0.112; in [19], -0.523. For the same compound, in test [20], the z-score was 0.574 (inactive). In test [2], the composite z-score turned out to be 0.196.

`CCOC(=O)C1=CC[C@@H](c2ccccc2)N(S(=O)(=O)C[Si](C)(C)C)[C@H]1c1ccccc1`: the z-score in [1] was -2.2 (inactive); in test [3] it was 2.05 (inactive); in test [4], 1.83 (inactive); in test [5], 0.0192 (inactive); in [6], 0.999 (inactive); in test [7], -0.692. For the same compound, the z-score was 0.324 (inactive) in test [8]; -1.26 (inactive) in test [9]; 0.839 in [10]; -0.96 in [11]; 0.147 in [12]; 0.0425 in [13]. The z-score was 0.0106 in test [14]; 0.242 in [15]; -1.37 in [16]; -0.479 (inactive) in test [17]; -0.687 in [18]; -0.667 in test [19]. The z-score in [20] is 0.946 (inactive). This compound showed a composite z-score in test [2] of 0.0437.

In the case of `CC1(C)OC[C@@]23C=C(Br)[C@@H](C[C@H]12)[C@@]1(CO1)C3=O`, the z-score in test [1] is -0.68 (inactive); in [3], -0.396 (inactive); in test [4], 0.355 (inactive); in test [5], 0.0349 (inactive); in test [6], -0.0371 (inactive); in test [7] it was -0.552. For the same compound, the z-score in test [8] is 0.173 (inactive); in test [9], 0.63 (inactive); in test [10], -0.278; in test [11], 0.0066; in test [12] it was -0.588; in test [13] it was -0.0344. Further, the z-score was -0.229 in test [14]; -0.215 in test [15]; -0.973 in test [16]; 0.228 (inactive) in test [17]; 0.855 in [18]; -0.151 in test [19]. Further, the z-score in [20] is -0.843 (inactive). Also, in [2], the composite z-score is 0.0557.

These data come from PubChem BioAssay.
